Molecules are shown by their SMILES. The source made the active and inactive calls.

Assay [1] has as its system Wnt5a (protein binding on small-molecule microarray). The assay is described as follows: small molecules binding Wnt5a protein – biophysical, small-molecule microarray, 635/667 nm fluorescence, primary screen (AID 1142).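 Also: fluorescence read at 667 nm with signal to noise per printed feature.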 To be noted: 635 nm fluorescence, higher = more signal.
Assay [2] is described as follows: ATP-based viability of Huh7 replicon cells – cell-based, CellTiter-Glo luminescence, basal, 48 h, cytotoxicity control for HCV replication inhibitor project, primary screen (AID 1143).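 Also: Huh7 hepatoma cells carrying a hepatitis C replication reporter with no stimulus; test concentration not given here.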 Conditions: higher = more signal, called active from +8 up or from −8 down.
Assay [3] is described as follows: basal CRE-LacZ reporter activity in PC12 – cell-based, unstimulated, primary screen (AID 1145). Conditions: no forskolin, luminescence, 4.5 h, higher = more signal, called active from +8 up or from −8 down.
A short description of assay [4]: forskolin-driven CRE-LacZ activity in PC12 – cell-based, CRE-LacZ reporter, forskolin-stimulated, primary screen (AID 1146).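 Also: PC12 cells with 6xCRE LacZ reporter stimulated by forskolin 10 µM; beta-galactosidase reporter signal reflecting CREB driven transcription.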 Conditions: luminescence, 4.5 h, higher = more signal, called active from +8 up or from −8 down.
Assay [5] concerns the target Streptavidin (Streptomyces avidinii) (UniProt P22629). The assay is described as follows: compounds binding control protein streptavidin – biophysical, small-molecule microarray, 635/667 nm fluorescence, artefact control for SMM compound annotation, primary screen (AID 1147).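 Also: signal reflects streptavidin binding to arrayed compounds as a control protein.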 To be noted: higher = more signal.
Assay [6] is described as follows: probe aInhba binding on compound microarray – biochemical, small-molecule microarray, 635/667 nm fluorescence, primary screen (AID 1148).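 Also: score merges 667nm spot fluorescence with signal-to-noise for antibody binding to printed compounds.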 Conditions: higher = more signal.
The target in assay [7] is Torsin-1A (Homo sapiens) (UniProt O14656). In words: TOR1A wild-type binding on microarray – cell lysate, small-molecule microarray, lysate, 635/667 nm, primary screen (AID 1149). Conditions: COS7 hTOR1A-WT lysate, 635 nm fluorescence, higher = more signal.
The target is the same in assay [8]. The assay is described as follows: torsin A mutant lysate binding on microarrays – cell lysate, small-molecule microarray, COS7 lysate, 635/667 nm fluorescence, primary screen (AID 1150).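 Also: score pools 667 nm emission and signal to noise measuring lysate protein binding.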 Conditions: COS7 hTOR1A mutant lysate, 635 nm fluorescence, higher = more signal.
The subject of assay [9] is Sonic hedgehog protein (Shh). In words: Sonic hedgehog microarray binding compounds – biochemical, small-molecule microarray, 635/667 nm fluorescence, primary screen (AID 1151).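 Also: Shh protein binding to compounds spotted on small-molecule microarray slides; score combines spot fluorescence intensity with signal-to-noise across triplicate slides.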 To be noted: 635 nm fluorescence, higher = more signal.
A short description of assay [10]: optical density shifts of acrAB sulA E. coli – strain DRC41, OD650, 48 h, E. coli filamentation inducer project, primary screen (AID 1152).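 Also: E. coli MC1000 strain DRC41 lacking acrAB efflux pump and sulA.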 To be noted: higher = more signal, called active from +8 up or from −8 down.
Assay [11] is described as follows: probe aLefty1 binding on compound microarray – biochemical, small-molecule microarray, 635/667 nm fluorescence, primary screen (AID 1153).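 Also: score merges spot fluorescence with signal-to-noise ratio from the scanned slide images.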 To be noted: higher = more signal.
Assay [12] is described as follows: plasmodial surface anion channel blockers, osmotic lysis – cell-based, P. falciparum Indochina, OD700, 1 h, primary screen (AID 1154). To be noted: P. falciparum Indochina infected RBC osmotic lysis, higher = more signal, called active from +8 up or from −8 down.
Assay [13] can be described thus: plasmodial surface anion channel blockers, osmotic lysis – cell-based, P. falciparum Indochina, OD700, 2 h, primary screen (AID 1155).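 Also: lysis reports solute entry through the parasite surface anion channel PSAC.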 To be noted: P. falciparum Indochina infected erythrocytes, higher = more signal, called active from +8 up or from −8 down.
A short description of assay [14]: changes in parasitized red cell lysis, either direction – P. falciparum Indochina, OD700, 3 h, PSAC antagonist project, primary screen (AID 1156). Conditions: P. falciparum-infected erythrocytes, osmotic lysis, higher = more signal, called active from +8 up or from −8 down.
Assay [15] can be described thus: plasmodial surface anion channel blockers, osmotic lysis – cell-based, P. falciparum Indochina, OD700, 18 h, primary screen (AID 1157). To be noted: P. falciparum Indochina infected erythrocytes, osmotic lysis OD700, 18 h; higher = more signal, called active from +8 up or from −8 down.
Assay [16] in a line: S6 kinase pathway phospho-S6 level changes – cell-based, A549, cytoblot, luminescence, serum-stimulated, primary screen (AID 1158).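 Also: serum-stimulated A549 lung adenocarcinoma cells; signal is phosphorylated S6 detected by cytoblot immunostaining with HRP secondary.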 Conditions: 5 h, higher = more signal.
In assay [17] the target is NADPH oxidase 2 (Homo sapiens) (UniProt P04839). The assay is described as follows: compounds shifting NOX2 Amplex Red fluorescence – cell-based, HEK293-NOX2, PMA-stimulated, NOX inhibitor project, primary screen (AID 1159). Also: test concentration not given here. To be noted: 45 min, higher = more signal, called active from +8 up or from −8 down.
Assay [18] has as its target NADPH oxidase 4 (Homo sapiens) (UniProt Q9NPH5). In words: compounds shifting NOX4 Amplex Red fluorescence – cell-based, HEK293-NOX4, tetracycline-induced, NOX inhibitor project, primary screen (AID 1160). Conditions: HEK293-NOX4, Amplex Red H2O2 fluorescence, 45 min; higher = more signal, called active from +8 up or from −8 down.
The target in assay [19] is NADPH oxidase 5 (Homo sapiens) (UniProt Q96PH1). In words: compounds shifting NOX5 Amplex Red fluorescence – cell-based, HEK293-NOX5, NOX inhibitor project, primary screen (AID 1161). To be noted: HEK293-NOX5, ionomycin, 45 min, higher = more signal.
A short description of assay [20]: compound effects on lung adenocarcinoma cell viability – A549, calcein-AM fluorescence, 48 h, basal, profiling panel (AID 1162). Also: test concentration not given here. Conditions: higher = more signal.

NADPH oxidase 2 (Homo sapiens), sequence (P04839 whole entry, looked up): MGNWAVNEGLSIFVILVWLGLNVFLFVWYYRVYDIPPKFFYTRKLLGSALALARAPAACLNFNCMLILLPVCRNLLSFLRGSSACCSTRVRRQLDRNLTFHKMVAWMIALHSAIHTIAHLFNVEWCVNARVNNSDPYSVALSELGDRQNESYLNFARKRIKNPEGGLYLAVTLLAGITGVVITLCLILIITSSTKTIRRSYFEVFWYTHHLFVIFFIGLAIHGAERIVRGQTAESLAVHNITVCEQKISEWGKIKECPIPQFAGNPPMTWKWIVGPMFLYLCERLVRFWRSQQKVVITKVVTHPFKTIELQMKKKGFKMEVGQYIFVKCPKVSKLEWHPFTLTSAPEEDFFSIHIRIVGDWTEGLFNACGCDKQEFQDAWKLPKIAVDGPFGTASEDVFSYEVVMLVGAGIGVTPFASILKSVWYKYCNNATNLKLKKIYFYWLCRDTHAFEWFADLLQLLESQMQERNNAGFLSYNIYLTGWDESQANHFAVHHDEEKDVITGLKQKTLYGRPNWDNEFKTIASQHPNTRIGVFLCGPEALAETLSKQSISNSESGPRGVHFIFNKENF
Streptavidin (Streptomyces avidinii), sequence (P22629 whole entry, looked up): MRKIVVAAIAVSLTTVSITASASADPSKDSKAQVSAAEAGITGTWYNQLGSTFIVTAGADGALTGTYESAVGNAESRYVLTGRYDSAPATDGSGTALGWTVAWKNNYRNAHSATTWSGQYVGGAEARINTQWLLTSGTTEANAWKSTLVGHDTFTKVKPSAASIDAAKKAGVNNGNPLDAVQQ
NADPH oxidase 4 (Homo sapiens), sequence (Q9NPH5 whole entry, looked up): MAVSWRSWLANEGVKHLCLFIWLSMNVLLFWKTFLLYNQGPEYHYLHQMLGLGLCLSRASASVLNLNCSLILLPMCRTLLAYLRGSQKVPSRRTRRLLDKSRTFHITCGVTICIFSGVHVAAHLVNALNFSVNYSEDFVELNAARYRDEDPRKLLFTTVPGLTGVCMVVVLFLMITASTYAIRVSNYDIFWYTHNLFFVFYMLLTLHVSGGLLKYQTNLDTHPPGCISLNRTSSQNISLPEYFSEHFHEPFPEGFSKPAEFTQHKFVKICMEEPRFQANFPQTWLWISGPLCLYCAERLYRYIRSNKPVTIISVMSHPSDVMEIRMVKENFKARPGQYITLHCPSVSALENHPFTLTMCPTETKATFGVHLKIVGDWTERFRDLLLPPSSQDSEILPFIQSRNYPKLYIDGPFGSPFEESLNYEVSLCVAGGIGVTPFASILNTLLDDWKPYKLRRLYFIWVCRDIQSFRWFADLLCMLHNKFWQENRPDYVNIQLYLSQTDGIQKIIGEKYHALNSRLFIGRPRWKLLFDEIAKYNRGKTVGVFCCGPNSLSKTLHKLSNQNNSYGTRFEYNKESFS
NADPH oxidase 5 (Homo sapiens), sequence (Q96PH1 whole entry, looked up): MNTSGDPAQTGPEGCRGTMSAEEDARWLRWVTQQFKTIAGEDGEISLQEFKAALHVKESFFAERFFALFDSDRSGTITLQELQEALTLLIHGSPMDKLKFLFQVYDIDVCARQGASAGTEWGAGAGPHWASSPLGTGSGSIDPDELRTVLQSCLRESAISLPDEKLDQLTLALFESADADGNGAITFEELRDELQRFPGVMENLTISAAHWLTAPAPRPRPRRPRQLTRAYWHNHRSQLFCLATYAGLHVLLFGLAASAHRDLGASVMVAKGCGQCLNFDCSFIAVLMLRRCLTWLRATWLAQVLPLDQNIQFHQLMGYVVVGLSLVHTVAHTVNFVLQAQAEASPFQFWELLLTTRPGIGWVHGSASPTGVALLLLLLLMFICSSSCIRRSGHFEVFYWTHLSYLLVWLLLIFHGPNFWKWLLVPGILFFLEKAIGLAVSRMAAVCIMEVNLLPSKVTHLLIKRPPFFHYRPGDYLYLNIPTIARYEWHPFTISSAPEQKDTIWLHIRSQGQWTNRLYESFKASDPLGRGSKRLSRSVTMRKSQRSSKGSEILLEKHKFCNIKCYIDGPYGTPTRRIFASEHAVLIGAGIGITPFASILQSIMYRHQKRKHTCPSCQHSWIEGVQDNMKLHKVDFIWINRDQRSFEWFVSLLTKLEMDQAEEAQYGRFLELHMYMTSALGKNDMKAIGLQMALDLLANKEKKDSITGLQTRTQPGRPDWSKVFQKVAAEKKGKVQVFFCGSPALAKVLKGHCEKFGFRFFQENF
Torsin-1A (Homo sapiens), sequence (O14656 whole entry, looked up): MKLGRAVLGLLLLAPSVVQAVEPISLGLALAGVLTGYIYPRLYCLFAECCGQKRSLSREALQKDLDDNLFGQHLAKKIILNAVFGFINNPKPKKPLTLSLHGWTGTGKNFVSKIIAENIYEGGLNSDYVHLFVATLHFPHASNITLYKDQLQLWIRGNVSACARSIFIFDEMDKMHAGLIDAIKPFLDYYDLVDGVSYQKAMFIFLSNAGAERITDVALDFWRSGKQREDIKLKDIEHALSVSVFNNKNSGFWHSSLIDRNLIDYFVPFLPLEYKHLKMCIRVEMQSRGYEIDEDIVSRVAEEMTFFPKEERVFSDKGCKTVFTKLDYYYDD

For the compound `C=C(C1=CCN(S(=O)(=O)c2ccc(C)cc2)C1)[C@@H](OC(C)=O)[C@@H]1CCCN1S(=O)(=O)c1ccccc1[N+](=O)[O-]`, the composite z-score is 0.0375 in assay [1]; -1.05 in assay [5]; -0.128 in assay [6]; -0.499 in the assay with Torsin-1A (Homo sapiens) [7]; -0.406 with Torsin-1A (Homo sapiens) [8]; 0.706 in assay [9]. This compound came in with a composite z-score in [11] of -0.109. In addition, the z-score in assay [2] is -4.37 (inactive); in [3], 2.02 (inactive); in [4], -1.11 (inactive); in [10], 2.47 (inactive); in [12], 26.3 (active); in assay [13], 17 (active). Also, the z-score in assay [14] was 0.77 (inactive); in assay [15], 0.623 (inactive); in [16] it was 0.993; in assay [17], 0.0272 (inactive); in [18], -1.36 (inactive); in assay [19], 0.69. For the same compound, in assay [20], the z-score is -0.498.
As to `C=CC[C@]1(C(=O)N2CCCCC2)COC(c2ccc(OCCCO)cc2)=N1`, the composite z-score in [1] is 0.0945; in assay [5] it was -0.712; in [6] it was -0.128; with Torsin-1A (Homo sapiens) [7], -0.273; with Torsin-1A (Homo sapiens) [8], -0.204; in assay [9], 0.0166. In assay [11], the composite z-score turned out to be 0.0391. Also, the z-score in [2] was -4.06 (inactive); in [3], 1.08 (inactive); in assay [4] it was -1.78 (inactive); in [10], 0.924 (inactive); in assay [12], 24.9 (active); in assay [13], 12 (active). The z-score in assay [14] was 4.37 (inactive); in assay [15], 0.866 (inactive); in assay [16], 0.826; in [17] it was -3.2 (inactive); in assay [18], -0.256 (inactive); in assay [19], -3.57. Moreover, the z-score in assay [20] was -1.48.
`C=CCNC(=O)[C@H]1[C@@H]2C(=O)O[C@@H](c3ccccc3)[C@@H](c3ccccc3)N2[C@@H](c2ccc(OCCO)cc2)[C@]12C(=O)Nc1ccc(C#CCCO)cc12`: the composite z-score was -0.09 in assay [1]; -0.0494 in [5]; -0.0639 in [6]; 0.234 with Torsin-1A (Homo sapiens) [7]; 0.21 in the assay with Torsin-1A (Homo sapiens) [8]; 1.06 in assay [9]. For the same compound, in assay [11], the composite z-score is 0.0793. Further, the z-score in assay [2] was -2.34 (inactive); in assay [3], 0.0384 (inactive); in [4] it was 0.8 (inactive); in assay [10], 2.32 (inactive); in [12], 4.5 (inactive); in assay [13] it was -0.407 (inactive). In addition, the z-score in assay [14] was -0.144 (inactive); in assay [15] it was -2.03 (inactive); in assay [16], 2.16; in assay [17], 2.4 (inactive); in [18] it was 1.18 (inactive); in [19], 0.572. Besides, the z-score in [20] was 0.109.
For the compound `CCCNC(=O)[C@@]1(Sc2ccc(C)cc2)CC(=O)N(Cc2cc(C(F)(F)F)cc(C(F)(F)F)c2)[C@@H]1c1ccc(CO)cc1I`, the composite z-score in assay [1] was 0.0758; in assay [5] it was -0.179; in assay [6], 0.172; with Torsin-1A (Homo sapiens) [7], -0.365; with Torsin-1A (Homo sapiens) [8], 0.0283; in assay [9], 0.158. Also, the composite z-score in assay [11] was found to be 0.114. Moreover, the z-score is -3.48 (inactive) in assay [2]; 0.0279 (inactive) in assay [3]; -1.35 (inactive) in [4]; 3.98 (inactive) in assay [10]; 2.98 (inactive) in assay [12]; 0.438 (inactive) in [13]. Besides, the z-score in [14] was -0.436 (inactive); in [15], -0.191 (inactive); in [16] it was 4.1; in [17] it was 1.32 (inactive); in assay [18], -1.29 (inactive); in [19], 1.37. For the same compound, the z-score in assay [20] was 2.5.
As for `C=CCN1C(=O)[C@@]2(O[C@@H](CCn3cc(CCO)nn3)[C@H]([Si](C)(C)c3ccc(OC)cc3)[C@H]2C)c2cc(NC(=O)c3ccc(OC)cc3)ccc21`, the composite z-score stood at 0.315 in [1]; 0.441 in assay [5]; 0.0497 in assay [6]; 0.558 with Torsin-1A (Homo sapiens) [7]; 0.437 with Torsin-1A (Homo sapiens) [8]; 1.4 in [9]. This compound also returned a composite z-score in [11] of 0.0789. Moreover, the z-score in [2] is -2.79 (inactive); in assay [3], 12.8 (active); in assay [4], -2.29 (inactive); in [10], 0.596 (inactive); in assay [12], 12.1 (active); in assay [13], 2.03 (inactive). The z-score was 1.1 (inactive) in assay [14]; 0.742 (inactive) in [15]; 0.157 in [16]; -0.282 (inactive) in [17]; 1.45 (inactive) in [18]; 0.367 in [19]. Also, the z-score in assay [20] is -0.0183.
For the compound `COCCCNC(=O)[C@@]1(Cc2ccccc2)N=C(c2ccc(OCCCO)cc2)O[C@H]1c1ccccc1N=[N+]=[N-]`, the composite z-score amounted to 0.834 in assay [1]; 0.356 in [5]; 0.49 in assay [6]; 0.544 with Torsin-1A (Homo sapiens) [7]; 0.449 in the assay with Torsin-1A (Homo sapiens) [8]; 0.475 in [9]. In [11], this compound came in with a composite z-score of 0.826. For the same compound, the z-score is -4.48 (inactive) in assay [2]; 1.74 (inactive) in assay [3]; -1.74 (inactive) in assay [4]; 1.78 (inactive) in assay [10]; 29.6 (active) in assay [12]; 27.1 (active) in [13]. The z-score is 3.66 (inactive) in assay [14]; 1.92 (inactive) in [15]; 0.98 in [16]; -0.14 (inactive) in assay [17]; 0.523 (inactive) in [18]; -1.57 in assay [19]. In [20], the z-score was -0.622.
Turning to `COc1ccc(C#Cc2ccc3c(c2)[C@]2(C(=O)N3)[C@H](c3ccc(O)cc3)N3[C@H](c4ccccc4)[C@H](c4ccccc4)OC(=O)[C@H]3[C@@H]2C(=O)N2CCN(c3ncccn3)CC2)cc1`, the composite z-score in assay [1] stood at 0.167; in assay [5], 1.13; in assay [6], 0.18; with Torsin-1A (Homo sapiens) [7] it was 0.246; with Torsin-1A (Homo sapiens) [8], 0.923; in [9], 0.262. Moreover, the composite z-score in [11] is 0.312. In addition, the z-score was -1.76 (inactive) in assay [2]; 0.478 (inactive) in assay [3]; 0.708 (inactive) in [4]; 1.77 (inactive) in assay [10]; 1.28 (inactive) in [12]; 0.22 (inactive) in assay [13]. Also, the z-score in assay [14] is 1.19 (inactive); in assay [15] it was 0.564 (inactive); in [16], 0.26; in assay [17] it was 0.393 (inactive); in assay [18], 0.0458 (inactive); in assay [19] it was 1.21. For the same compound, the z-score in assay [20] is 0.214.

The values above are taken from PubChem BioAssay.
